# Measured values published in PubChem BioAssay (NCATS).
# Inconclusive results are not listed. Calls of active or inactive are those of the source. Calls come from the whole dose curve; as a rule, active = well fitted inhibition curve with a large enough effect; inconclusive = small, poorly fitted or top-dose-only effect; inactive = flat fitted curve, though single readings scatter.
# Test system: C2A
# Test: qHTS profiling for inhibitors of Plasmodium falciparum proliferation (AID 504749);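 note: 0% = DMSO vehicle and full inhibition = artemisinin control; nearly all actives have a fitted effect of over 60% in size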
# Conditions: P. falciparum in erythrocytes, SYBR Green DNA, 72 h; series mostly up to 28.7 µM; activity, negative = inhibition: at the top concentration
# In short: (§1)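 SYBR Green fluorescence (ex 485 nm, em 535 nm) reports parasite DNA after 72 h compound exposure of infected red cells at 0.3% parasitemia, 2.5% hematocrit; signal normalized to 0.29 uM artemisinin and vehicle wells.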
row,SMILES,"activity, negative = inhibition"
1,C[C@H]1COc2c(C3(N)CC3)c(F)cc3c(=O)c(C(=O)O)cn1c23,-2.86% (inactive)
2,CC(=O)SC[C@@H](Cc1ccccc1)C(=O)NCC(=O)OCc1ccccc1,0.0369% [at 12.8 µM] (inactive)
3,Cc1[nH]c(C)c(Cl)c(=O)c1Cl,-5.27% (inactive)
4,O=C(O)CCCCC1CCSS1 (stereo not given),-5.89% (inactive)
5,CCN1CC(CCN2CCOCC2)C(c2ccccc2)(c2ccccc2)C1=O (stereo not given),-12.2% (inactive)
6,CN(C/C=C/C#CC(C)(C)C)Cc1cccc2ccccc12,-2.09% (inactive)

# Test system: CP185
# Test: as above
# Conditions: P. falciparum in erythrocytes, SYBR Green DNA, 72 h; series mostly up to 28.7 µM; activity, negative = inhibition: at the top concentration
# In short: as §1
row,SMILES,"activity, negative = inhibition"
1,O=C1c2cccc(O)c2C(=O)c2c(O)cccc21,1.27% (inactive)
2,COc1nccnc1NS(=O)(=O)c1ccc(N)cc1,0.656% (inactive)
3,O=C1c2ccccc2S(=O)(=O)N1CCCCN1CCN(c2ncccn2)CC1,-2.42% (inactive)
4,OCC(O)CS (stereo not given),0.45% (inactive)
5,Nc1ncnc(Nc2ccccc2)n1,-1.96% (inactive)
6,NC(=O)CCCCC1CCSS1 (stereo not given),0.327% (inactive)
7,O=C(c1ccccc1)C(O)c1ccccc1 (stereo not given),-1.29% (inactive)
8,CC(C)=CCC/C(C)=C/CO,6.6% (inactive)
9,CCOC(=O)[C@H](CCc1ccccc1)N[C@@H](C)C(=O)N1CCC[C@H]1C(=O)O,7.15% (inactive)
10,NCc1ccc(S(N)(=O)=O)cc1,7.49% [at 12.8 µM] (inactive)
11,Cc1cc(OI)c(C(C)C)cc1-c1cc(C(C)C)c(OI)cc1C,-24.8% (inactive)
12,O=C1CC[C@@H](C(=O)O)N1,3.11% (inactive)
13,Cc1c(NC(=O)c2cccnc2)c(=O)n(-c2ccccc2)n1C,1.19% [at 12.8 µM] (inactive)
14,CCCCCCCCCCC(CO)CCCCCCCC (stereo not given),2.3% (inactive)
15,O=C1c2ccccc2C(=O)C1c1ccc(Br)cc1,-17.8% (inactive)
16,CCCCCCCC(=O)OCC(COC(=O)CCCCCCC)OC(=O)CCCCCCC,-1.32% (inactive)
17,CCCCCC(C)N (stereo not given),-10.2% (inactive)
18,CC(=O)N[C@@H](Cc1ccc(O)cc1)C(=O)O,8.96% (inactive)
19,CC(=O)Oc1cccc(O)c1,1.95% (inactive)
20,Cc1onc(-c2ccccc2)c1-c1ccc(S(N)(=O)=O)cc1,9.46% (inactive)
21,O=C1C(c2[nH]c3ccccc3c2O)=Nc2ccccc21,-8.03% (inactive)
22,Cc1c(I)c(=O)n(-c2ccccc2)n1C,-12.4% (inactive)
23,CN(C(=O)c1c(O)c2ccccc2n(C)c1=O)c1ccccc1,13.1% (inactive)
24,C[C@H]1COc2c(C3(N)CC3)c(F)cc3c(=O)c(C(=O)O)cn1c23,0.035% (inactive)
25,CC(=O)SC[C@@H](Cc1ccccc1)C(=O)NCC(=O)OCc1ccccc1,3.94% [at 12.8 µM] (inactive)
26,Cc1[nH]c(C)c(Cl)c(=O)c1Cl,-0.689% (inactive)
27,O=C(O)CCCCC1CCSS1 (stereo not given),3.15% (inactive)
28,CCN1CC(CCN2CCOCC2)C(c2ccccc2)(c2ccccc2)C1=O (stereo not given),-28.7% (inactive)
29,CN(C/C=C/C#CC(C)(C)C)Cc1cccc2ccccc12,0.138% (inactive)
